The supplement of paper PMC12494721
Counter-ions that a name gives are not always drawn.

What was measured:
Settings in all cases: incubation time: 27 h, anaerobic, 37 °C;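 for the amine columns active = adjusted P below 0.05 in both replicates with a change the same way and a mean fold change under 0.8 or over 1.25; inactive = the rest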
[1] = system: Clostridium sporogenes DSM 1664; experiment: growth (OD595) fold change vs plate DMSO controls (fold change (ratio)); higher = more growth
Method in brief: (§1)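 Growth is the fold change relative to the median of plate DMSO controls. Readings came from anaerobic mGAM cultures in 96-well plates grown for 27 h at 37 °C and read at 595 nm. They were blank-subtracted, corrected for compound background with 20 µM compound solutions in water, and converted to OD with a calibration factor of 5. Values are means of 2 biological replicates, and fold changes above 1.5 were set to NA.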

[2] = system: Escherichia coli IAI1; experiment: as above
Method in brief: as §1

[3] = system: Klebsiella aerogenes DSM 30053; experiment: as above
Method in brief: as §1

[4] = system: Ruminococcus gnavus DSM 108212; experiment: as above
Method in brief: as §1

[5] = system: Klebsiella aerogenes DSM 30053; experiment: fold change of Histamine concentration vs plate DMSO controls (fold change (ratio)); higher = more amine produced, active = hit call of the paper (significant change in both replicates, either direction)
Method in brief: (§2)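 Anaerobic mGAM cultures of four gut bacterial strains were grown at 37 °C for 27 h in 80 µL wells, starting at OD 0.1 before 1:1 dilution. Compounds were at 20 µM final (sweeteners 50 µM). Whole cultures were extracted with cold acetonitrile/methanol containing 0.1% formic acid and centrifuged. Amines were quantified by LC–triple-quadrupole MS (dynamic MRM) against external calibration curves and drift-corrected within batch. Each value is the fold change versus plate DMSO controls, averaged over 2 biological replicates.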

[6] = system: Clostridium sporogenes DSM 1664; experiment: fold change of Tryptamine concentration vs plate DMSO controls (fold change (ratio)); higher = more amine produced, active = hit call of the paper (significant change in both replicates, either direction)
Method in brief: as §2

[7] = system: Ruminococcus gnavus DSM 108212; experiment: as above
Method in brief: as §2

[8] = system: Escherichia coli IAI1; experiment: fold change of Putrescine concentration vs plate DMSO controls (fold change (ratio)); higher = more amine produced, active = hit call of the paper (significant change in both replicates, either direction)
Method in brief: as §2

[9] = system: Klebsiella aerogenes DSM 30053; experiment: as above
Method in brief: as §2

[10] = system: Escherichia coli IAI1; experiment: fold change of Cadaverine concentration vs plate DMSO controls (fold change (ratio)); higher = more amine produced, active = hit call of the paper (significant change in both replicates, either direction)
Method in brief: as §2

[11] = system: Klebsiella aerogenes DSM 30053; experiment: as above
Method in brief: as §2

[12] = system: Ruminococcus gnavus DSM 108212; experiment: fold change of 2-Phenylethylamine concentration vs plate DMSO controls (fold change (ratio)); higher = more amine produced, active = hit call of the paper (significant change in both replicates, either direction)
Method in brief: as §2

SMILES	growth [1]	growth [2]	growth [3]	growth [4]	fold change of Histamine concentration [5]	fold change of Tryptamine concentration [6]	fold change of Tryptamine concentration [7]	fold change of Putrescine concentration [8]	fold change of Putrescine concentration [9]	fold change of Cadaverine concentration [10]	fold change of Cadaverine concentration [11]	fold change of 2-Phenylethylamine concentration [12]
O=C(NC(Cc1cc(=O)[nH]c2ccccc12)C(=O)O)c1ccc(Cl)cc1 (stereo not drawn) [Rebamipide] (20 µM)	0.925	1.01	0.964	0.957	0.934 (inactive)	1.06 (inactive)	1.28 (active)	1.07 (inactive)	0.965 (inactive)	0.957 (inactive)	1 (inactive)	1.52 (active)
CCCCCCCCCCCCCCCCCCCCCC(=O)Nc1ccn([C@@H]2O[C@H](CO)[C@@H](O)[C@@H]2O)c(=O)n1 [Enocitabine] (20 µM)	0.978	0.973	0.98	0.975	1.03 (inactive)	0.984 (inactive)	0.913 (inactive)	1.01 (inactive)	1.01 (inactive)	1.01 (inactive)	1.02 (inactive)	0.866 (inactive)
C=C(C)[C@@H]1CC=C(/C=N/O)CC1 [Perillartine] (50 µM)	1.04	1.04	1.09	1.11	0.933 (inactive)	1.02 (inactive)	1 (inactive)	0.985 (inactive)	1.03 (inactive)	0.99 (inactive)	1.02 (inactive)	1 (inactive)
C/C(=C\C(=O)OCCCCCCCCC(=O)O)C[C@@H]1OC[C@H](C[C@@H]2O[C@H]2[C@@H](C)[C@H](C)O)[C@@H](O)[C@H]1O [Mupirocin] (20 µM)	0.909	0.423	0.631	0.934	0.384 (active)	0.968 (inactive)	1.04 (inactive)	0.182 (active)	0.7 (active)	0.209 (active)	0.763 (active)	0.957 (inactive)
CC12CC3CC(C)(C1)CC(N)(C3)C2 [Memantine hydrochloride] (20 µM)	1.01	0.987	1	0.997	0.989 (inactive)	1.03 (inactive)	1.09 (inactive)	0.984 (inactive)	0.984 (inactive)	0.995 (inactive)	0.992 (inactive)	1.13 (inactive)
O=C1c2c(O)ccc(O)c2C(=O)c2c(NCCNCCO)ccc(NCCNCCO)c21 [Mitoxantrone dihydrochloride] (20 µM)	0.733	0.831	1.02	1.24	0.924 (inactive)	1.01 (inactive)	0.978 (inactive)	0.999 (inactive)	1.02 (inactive)	0.988 (inactive)	1.04 (inactive)	0.958 (inactive)
N=C(N)NC(=O)c1nc(Cl)c(N)nc1N [Amiloride hydrochloride dihydrate] (20 µM)	0.984	0.951	0.984	0.948	0.982 (inactive)	0.98 (inactive)	1.09 (inactive)	1.03 (inactive)	0.94 (inactive)	0.987 (inactive)	1.05 (inactive)	1.08 (inactive)
C[C@]12CC[C@@H]3c4ccc(O)cc4CC[C@H]3[C@@H]1C[C@@H](O)[C@@H]2O [Estriol] (20 µM)	1.12	0.963	1.17	1.15	0.888 (inactive)	1.01 (inactive)	0.936 (inactive)	0.991 (inactive)	0.993 (inactive)	1.02 (inactive)	1.02 (inactive)	0.884 (inactive)
CC[C@H]1OC(=O)[C@H](C)[C@@H](O[C@H]2C[C@@](C)(OC)[C@@H](O)[C@H](C)O2)[C@H](C)[C@@H](O[C@@H]2O[C@H](C)C[C@H](N(C)C)[C@H]2O)[C@](C)(OC)C[C@@H](C)C(=O)[C@H](C)[C@@H](O)[C@]1(C)O [Clarithromycin] (20 µM)	0	0.665	0.941	0.257	0.636 (inactive)	0.0515 (active)	0.11 (active)	0.434 (inactive)	0.888 (inactive)	0.944 (inactive)	1.03 (inactive)	0.118 (active)
Cc1cn([C@H]2C[C@H](N=[N+]=[N-])[C@@H](CO)O2)c(=O)[nH]c1=O [Zidovudine] (20 µM)	0.921	0.825	0.946	1.45	1.12 (inactive)	1.04 (inactive)	1.02 (inactive)	0.549 (inactive)	1.07 (inactive)	1.79 (inactive)	0.981 (inactive)	1.11 (inactive)
CC(=O)O[C@H]1C[C@@]2(C)[C@@H](C[C@@H](O)[C@H]3[C@@]4(C)CC[C@@H](O)[C@@H](C)[C@@H]4CC[C@@]32C)/C1=C(\CCC=C(C)C)C(=O)O [Fusidic acid sodium salt] (20 µM)	0.00767	1.02	1.09	0.122	0.846 (inactive)	0.0208 (active)	0.102 (active)	0.913 (inactive)	0.963 (inactive)	1 (inactive)	1.02 (inactive)	0.106 (active)
O=C(NCC(O)CO)c1c(I)c(C(=O)NCC(O)CO)c(I)c(N(CCO)C(=O)CO)c1I (stereo not drawn) [Ioversol] (20 µM)	1.09	0.998	1.01	1.11	0.997 (inactive)	1.11 (inactive)	1.11 (inactive)	0.923 (inactive)	0.975 (inactive)	0.924 (inactive)	1.02 (inactive)	1.12 (inactive)
O=c1cc(-c2ccc(O)c(O)c2)oc2cc(O)cc(O)c12 [Luteolin] (20 µM)	0.877	0.977	0.977	1.11	0.969 (inactive)	0.776 (inactive)	0.985 (inactive)	1.07 (inactive)	0.991 (inactive)	1.03 (inactive)	1.02 (inactive)	1.08 (inactive)
CC(C(=O)O)c1ccc(-c2ccccc2)c(F)c1 (stereo not drawn) [Flurbiprofen] (20 µM)	0.961	1	1	1.02	1.07 (inactive)	1.02 (inactive)	0.937 (inactive)	1.06 (inactive)	1.03 (inactive)	1 (inactive)	1.01 (inactive)	0.882 (inactive)
C[C@]12CCC3=C4CCC(=O)C=C4CC[C@H]3[C@@H]1CC[C@@]2(O)CC#N [Dienogest] (20 µM)	0.815	0.536	0.616	0.67	0.945 (inactive)	1.01 (inactive)	1.04 (inactive)	0.979 (inactive)	1 (inactive)	0.993 (inactive)	1 (inactive)	1.02 (inactive)
O=C(O)Cc1ccc(-c2ccccc2)cc1 [Felbinac] (20 µM)	1	1.01	1.08	1.01	0.921 (inactive)	0.994 (inactive)	1.01 (inactive)	1.03 (inactive)	0.976 (inactive)	0.989 (inactive)	0.998 (inactive)	1.01 (inactive)
CN1CCN(CC(=O)N2c3ccccc3C(=O)Nc3cccnc32)CC1 [Pirenzepine dihydrochloride] (20 µM)	1.06	1.02	0.992	1.03	1.1 (inactive)	1.02 (inactive)	0.993 (inactive)	1.01 (inactive)	1.08 (inactive)	0.99 (inactive)	1.04 (inactive)	0.916 (inactive)
CCOC(=O)[C@H](CCc1ccccc1)N[C@H]1CCc2ccccc2N(CC(=O)O)C1=O [Benazepril hydrochloride] (20 µM)	1.03	1	1	1.02	1 (inactive)	1.06 (inactive)	1.02 (inactive)	0.997 (inactive)	0.981 (inactive)	0.989 (inactive)	1.02 (inactive)	1.01 (inactive)
CC1=Nc2ccc(Cl)cc2S(=O)(=O)N1 [Diazoxide] (20 µM)	1.06	1.01	0.986	1.21	1.1 (inactive)	1.09 (inactive)	1.16 (inactive)	0.991 (inactive)	1.06 (inactive)	0.943 (inactive)	1.1 (inactive)	1.35 (active)
CC(CN(C)C)CN1c2ccccc2CCc2ccccc21 (stereo not drawn) [Trimipramine maleate salt] (20 µM)	0.87	0.987	0.974	0.826	0.994 (inactive)	0.985 (inactive)	0.998 (inactive)	0.961 (inactive)	1.01 (inactive)	1.04 (inactive)	1 (inactive)	1.02 (inactive)
O=C(O)CCNC(=O)c1ccc(/N=N/c2ccc(O)c(C(=O)O)c2)cc1 [Balsalazide disodium salt] (20 µM)	1	1	1.02	0.934	0.892 (inactive)	0.993 (inactive)	1.21 (inactive)	0.893 (inactive)	1.01 (inactive)	0.963 (inactive)	1.11 (inactive)	1.51 (active)
Cc1ccc(=O)n(-c2ccccc2)c1 [Pirfenidone] (20 µM)	0.978	0.995	0.983	0.984	1.02 (inactive)	1.04 (inactive)	0.978 (inactive)	1.01 (inactive)	1.01 (inactive)	1.01 (inactive)	0.981 (inactive)	0.958 (inactive)
CS(=O)(=O)c1ccc(C2=C(c3ccccc3)C(=O)OC2)cc1 [Rofecoxib] (20 µM)	1	0.962	0.973	1.1	0.981 (inactive)	1.2 (inactive)	1.08 (inactive)	1.02 (inactive)	0.99 (inactive)	1.04 (inactive)	1.01 (inactive)	1.07 (inactive)
CCCOc1ccccc1-c1nc2[nH]nnc2c(=O)[nH]1 [Zaprinast] (20 µM)	1.03	0.972	1	1.2	0.988 (inactive)	1.01 (inactive)	1.01 (inactive)	0.969 (inactive)	1 (inactive)	0.974 (inactive)	1 (inactive)	1.06 (inactive)
